High-throughput results from PubChem.
Only some compounds are listed: those with a hit (about 1.8% of all), similar ones and a draw of the others.
PME-1 primary – blocks human protein phosphatase methylesterase 1 | recombinant PME-1, FP-Rh probe fluorescence polarization | inhibition, % at 5.9 µM | hit rate 0.53% among 320,000;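 active = inhibition above the campaign mean of all compounds plus 3 SD, cut at about 26% in these data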;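 note: competitive labeling of PME-1 active site by serine hydrolase directed probe; 0% = PME-1 with DMSO and 100% = wells lacking PME-1 enzyme; inhibitors block probe labeling so polarization falls and inhibition rises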
Target sequence (Q9Y570 whole entry, looked up): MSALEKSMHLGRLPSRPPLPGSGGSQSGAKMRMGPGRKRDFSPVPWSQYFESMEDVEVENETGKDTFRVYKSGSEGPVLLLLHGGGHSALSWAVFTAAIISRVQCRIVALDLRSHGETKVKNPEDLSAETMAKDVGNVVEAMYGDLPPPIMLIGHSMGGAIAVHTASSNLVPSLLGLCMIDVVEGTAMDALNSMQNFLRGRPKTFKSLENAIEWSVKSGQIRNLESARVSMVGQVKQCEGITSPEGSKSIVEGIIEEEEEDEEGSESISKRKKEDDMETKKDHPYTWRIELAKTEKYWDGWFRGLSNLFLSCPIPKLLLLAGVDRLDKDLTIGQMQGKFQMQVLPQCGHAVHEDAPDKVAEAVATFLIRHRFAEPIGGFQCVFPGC
Fam108B inh – counter-screen for RBBP9 inhibitors: inhibitors of mouse Fam108B; recombinant Fam108B, FP-Rh probe fluorescence polarization; hit rate 0.33% among 300,000; inhibition, % at 9.51 µM;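 active = inhibition above the screen mean inhibition plus 3 SD, computed separately per campaign, cut at about 18% in these data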;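 note: inhibitors lower polarization as less probe binds the enzyme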
LYPLA2 counter – LYPLA2 (human) inhibition in PME1 counter-screen. O95372. recombinant LYPLA2, FP-Rh probe fluorescence polarization. inhibition, % at 5.9 µM. hit rate 0.38% among 320,000. AID 2177;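 active = inhibition above the screen-wide mean plus 3 SD, limit set per campaign, cut at about 26% in these data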;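 note: 0% = LYPLA2 with DMSO and 100% = wells lacking LYPLA2 enzyme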
PP1 inh – counter-screen for PP5 inhibitors: inhibitors of human PP1-alpha; purified PP1alpha, OMFP fluorescence; P62136; inhibition, % at 6.7 µM; AID 2235; hit rate 0.9% among 320,000;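 active = inhibition above the mean inhibition of all tested compounds plus 3 SD, computed separately for each screening campaign, cut at about 15% in these data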
Target sequence (P62136 whole entry, looked up): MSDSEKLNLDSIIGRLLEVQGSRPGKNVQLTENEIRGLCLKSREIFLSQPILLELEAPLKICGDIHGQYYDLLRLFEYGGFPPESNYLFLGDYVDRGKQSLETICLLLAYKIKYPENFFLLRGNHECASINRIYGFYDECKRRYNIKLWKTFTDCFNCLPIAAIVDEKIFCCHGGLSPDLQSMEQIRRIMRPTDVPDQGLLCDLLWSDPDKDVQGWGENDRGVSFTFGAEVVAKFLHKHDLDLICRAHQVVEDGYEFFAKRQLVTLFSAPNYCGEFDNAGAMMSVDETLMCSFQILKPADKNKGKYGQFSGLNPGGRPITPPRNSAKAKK
PP5 primary – inhibitors of human protein phosphatase 5 (PP5) | hit rate 0.18% among 320,000 | P53041 | AID 1987 | inhibition, % at 6.7 µM | purified PP5c, OMFP substrate fluorescence;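 active = inhibition above the campaign's mean inhibition across all tested compounds plus 3 SD, cut at about 9.5% in these data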;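 note: 0% = DMSO only and 100% = 100 µM cantharidin control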
LYPLA1 counter – counter-screen for PME1 inhibitors: inhibitors of human LYPLA1 | recombinant LYPLA1, FP-Rh probe fluorescence polarization | hit rate 0.16% among 320,000 | O75608 | inhibition, % at 5.9 µM | AID 2174;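 active = inhibition above the mean of all tested compounds plus 3 SD, set per campaign, cut at about 14% in these data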;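 note: inhibitors block serine hydrolase probe labeling of LYPLA1 so polarization falls; 0% = enzyme with DMSO and 100% = wells lacking LYPLA1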
PP1 confirm – confirmation of human PP1 phosphatase inhibitors; hit rate 52% among 1,900; purified PP1alpha, OMFP substrate fluorescence; shares compounds with PP1 inh; inhibition, % at 6.7 µM;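 active = mean PP1 inhibition above a set limit taken from the earlier primary screen, cut at about 15% in these data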
PP5 inh counter – inhibits human PP5 phosphatase in PP1 counter-screen | shares compounds with PP1 inh | purified PP5c, OMFP fluorescence | inhibition, % at 6.7 µM | hit rate 4% among 1,900;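 active = mean PP5 inhibition over triplicate wells above about 9.5% taken from the earlier PP1 screen, limit read from the data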
* marks the source's active call; other numbers are inactive results; . = not tested or not shown.

SMILES	PME-1 primary	Fam108B inh	LYPLA2 counter	PP1 inh	PP5 primary	LYPLA1 counter	PP1 confirm	PP5 inh counter
CCOC(=O)C1=C(COC(=O)/C=C/c2ccc(SC)cc2)NC(=O)NC1C (stereo unspecified)	-16.3	2.0	2.1	-0.6	2.3	-4.8	.	.
CC1(c2ccc(Cl)cc2)NC(=O)N(CC(=O)Nc2ccc(F)cc2)C1=O (stereo unspecified)	2.7	-1.1	-0.7	0.2	0.8	-1.5	.	.
CC(C)c1ccc(NC(=O)Nc2cc3sccc3n2C)cc1	0.3	-2.7	-0.5	17.9*	3.8	-8.5	2.4	-6.0
C#CCOCCOCCOCCNc1nc(N2CCN(C(=O)CCCCCCCCCCNC(=O)[C@H]([C@@H](C)CC)n3cc(CCCCN=C(N)N)nn3)CC2)nc(N2CCN(C(=O)CCCCCCCCCCNC(=O)[C@H](CCCCN)n3cc(C)nn3)CC2)n1	-2.9	-6.2	24.3	70.1*	6.1	-3.2	56.8*	1.9
C=CCNC(=S)N1CCN(c2cc3c(cc2F)c(=O)c(C(=O)O)cn3CC)CC1	-1.3	1.7	3.0	19.7*	1.1	0.1	8.5	-4.3
C/C(=N\NC(=O)COc1ccc(C)cc1Br)c1cc([N+](=O)[O-])cs1	-2.6	0.6	-2.7	22.0*	2.0	-4.9	23.5*	1.5
COc1ccc(S(=O)(=O)c2c(C)c(NS(=O)(=O)c3ccccc3)cc(C)c2O)cc1	1.0	0.1	-5.2	20.7*	4.4	-3.5	0.4	0.9
C#CCOCCOCCOCCNc1nc(N2CCN(C(=O)CCCCCCCCCCNC(=O)[C@H](CO)n3cc(CCCSC)nn3)CC2)nc(N2CCN(C(=O)CCCCCCCCCCNC(=O)[C@H](CCCN=C(N)N)n3cc(C[C@@H](C)CC)nn3)CC2)n1	-57.6	-50.8	-52.1	46.4*	7.2	-34.9	29.6*	1.0
Cc1nc(C(=O)Nc2ccc(Cl)cc2)sc1C1(C)CC(c2cccc([N+](=O)[O-])c2)=NO1 (stereo unspecified)	-3.5	-1.6	-4.2	4.5	-0.1	-6.0	.	.
CCCC(=O)NC(c1ccccc1)c1ccc2cccnc2c1O (stereo unspecified)	2.6	6.5	0.9	3.0	-1.6	-2.8	.	.
CCCCc1ccc(-c2nc(NC(=O)C3C4CCC(O4)C3C(=O)O)sc2C)cc1 (stereo unspecified)	0.0	-0.2	1.0	74.9*	75.2*	-4.1	34.8*	40.3*
Cc1nnc(C)n1/N=C/C=C/c1ccccc1	-0.2	-3.6	3.5	-0.8	0.7	0.7	.	.
COc1ccccc1/C=C/C(=O)OCC(=O)N1c2ccccc2CC1C (stereo unspecified)	-6.6	.	-9.1	1.4	4.5	-5.5	.	.
CCOc1cc(/C=N/N=C(/N)c2nonc2N)cc(Br)c1OCc1ccc(Cl)cc1	-13.0	-10.4	-10.2	17.9*	3.0	-6.8	15.2	-3.9
CC1(C)CC(=O)C2=C(C1)NC(Nc1nc3ccccc3o1)=NC2c1ccccn1 (stereo unspecified)	-2.1	-0.5	-0.5	-1.1	0.3	-4.4	.	.
Cc1ccc(NC(=O)COC(=O)c2ccc3c(c2)NC(=O)C2CCCN32)cc1 (stereo unspecified)	-25.1	-22.5	-45.9	18.6*	-0.5	-26.4	11.0	5.4
O=C(O)c1ccc(N=Nc2c(O)[nH]c3ccc(Br)cc23)cc1	-0.2	4.7	5.0	-1.8	2.6	2.4	.	.
Oc1c(CN2CCN(c3ccccc3)CC2)cc(Br)c2cccnc12	-5.3	7.1	-0.7	28.8*	5.3	-2.5	32.4*	-3.3
CCc1nnc(NC(=O)CC(C)c2ccccc2)s1 (stereo unspecified)	-3.2	-0.5	-1.7	-0.4	-0.6	-1.6	.	.
OC(COc1cccc2ccccc12)CN1CCN(c2ccc(Cl)cc2)CC1 (stereo unspecified)	3.2	1.1	1.4	2.1	1.3	-1.9	.	.
O=C1CC(=C2c3ccccc3-c3ccccc32)C(=O)N1CCCCN1CCN(c2ccccc2)CC1	2.3	-1.4	2.8	25.7*	-0.5	-5.8	27.8*	-2.7
CCCCN(CC)S(=O)(=O)c1ccc(C(=O)Nc2nnc(-c3ccccc3Cl)o2)cc1	-4.4	-1.9	3.1	8.4	0.0	4.1	.	.
O=C(CSCC(=O)N1CCN(c2ccccc2)CC1)Nc1nc(-c2ccc(Cl)s2)cs1	-10.3	-8.6	-8.8	26.7*	4.1	-8.6	4.6	0.4
CCOc1ccc(NC(=O)c2ccc(CNc3c(NC4CCCCC4)c(=O)c3=O)cc2)cc1	-1.9	-6.0	-2.9	-0.7	1.7	-2.1	.	.
COc1ccc(NC(=O)Cn2c([N+](=O)[O-])cnc2C)cc1Cl	1.6	0.7	24.3	-0.2	0.0	-0.7	.	.
SMILES	PME-1 primary	Fam108B inh	LYPLA2 counter	PP1 inh	PP5 primary	LYPLA1 counter	PP1 confirm	PP5 inh counter
COc1ccc(C(=O)Nc2nc(-c3cccs3)cs2)cc1	-20.0	-4.1	-5.2	-3.4	3.4	-11.0	.	.
Cc1ccc(-n2nc(-c3ccco3)cc2C(=O)O)cc1	-2.1	-2.6	-7.7	19.8*	-2.3	-0.7	16.9*	-9.7
Cc1nc2ccccc2c(=O)n1/N=C/c1ccc(N(C)C)cc1	4.0	2.7	-1.4	-0.9	0.9	1.5	.	.
CCC(Sc1nc(C)cc(C)n1)C(=O)Nc1nccs1 (stereo unspecified)	-1.6	-2.8	0.0	-4.2	2.7	-3.5	.	.
CCOc1ccc(CN2CCNC(=O)C2CC(=O)NC2CCCCCC2)cc1 (stereo unspecified)	0.9	-4.1	-1.5	17.8*	1.5	0.3	-4.8	-2.9
CC[C@H](C)[C@@H](C(=O)NCCCCCCCCCCC(=O)N1CCN(C(=O)OC(C)(C)C)CC1)n1cc(CCCCN=C(NC(=O)OC(C)(C)C)NC(=O)OC(C)(C)C)nn1	0.3	1.4	6.7	19.2*	5.4	-2.3	30.1*	1.7
CCN(CC)c1ccc(C2Nc3cccc4cccc(c34)N2)cc1	10.3	9.2	-4.0	4.9	3.2	-5.0	.	.
COc1ccccc1Nc1nnc(SCC(=O)Nc2cc(C)on2)s1	3.1	2.2	-6.0	19.2*	2.4	-1.5	12.3	-3.7
N#Cc1c(-c2ccc(Cl)cc2)cc(-c2cccs2)nc1SCC(=O)O	12.5	-14.2	-5.5	46.8*	2.5	-6.0	49.0*	-4.9
O=C(O)c1cc(-c2ccc(N3CCOCC3)cc2)nn1-c1ccc(F)cc1	-5.9	0.5	-3.3	41.7*	2.4	-2.5	31.4*	-3.6
Cc1cccc(N=Nc2ccc(O)c3ncccc23)c1	6.9	9.2	2.6	29.4*	1.6	-3.0	29.4*	-0.7
Cc1cc(-c2ccc(C)c(S(=O)(=O)Nc3cc(C)on3)c2)on1	2.4	0.5	6.0	2.5	-2.3	-0.7	.	.
